Source: PubChem BioAssay (National Center for Advancing Translational Sciences (NCATS))
This is one part of a sample in which hits are shown more often than they occur.
nsP2pro primary = Primary qHTS for inhibitors of NSP2Pro chikungunya virus (CHIKV). AID 1964107, 2024. 1.1% of 31,000 active. FRET peptide cleavage, nsP2pro, fluorescence 1 h. Polyprotein P1234 (Chikungunya virus (strain S27-African prototype)), Q8JUX6. Potency, µM (top dose mostly 24.9 µM), most hits filed as inhibitors; note: nearly all actives have a fitted effect of over 60% in size
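Purified recombinant nsP2pro (150 nM final) in 10 mM Tris-HCl pH 8.0 with 0.01% Tween 20 was preincubated 15 min at room temperature with compound (7 concentrations, up to 25 uM). FRET peptide 2 substrate (2.5 uM final) was then added; fluorescence was read after 1 h.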
nsP2 cell sec = Secondary cell base assay for inhibitors of NSP2Pro Chikungunya virus (CHIKV). Potency, µM (series often up to 51.1 µM), actives largely listed as inhibitors. AID 1964100, 2024. 10% of 450 active. shares compounds with nsP2pro primary. cell-based CHIKV nsP2 protease reporter assay; note: nearly all actives have a fitted effect of over 70% in size
NSP2 full ctr = Selectivity profile for inhibitors of NSP2Pro chikungunya virus (CHIKV): Full length NSP2 enzyme counterscreen (CHIKV-NSP2); shares compounds with nsP2pro primary; Full-length CHIKV NSP2 protease enzymatic counterscreen; Potency, µM (titrated, usually from 50.7 µM), most hits filed as inhibitors; 39% of 410 active; note: nearly all actives have a fitted effect of over 65% in size
Furin counterscr = Selectivity profile for inhibitors of NSP2Pro chikungunya virus (CHIKV): Human furin counterscreen; shares compounds with nsP2pro primary; 6% of 410 active; Recombinant human furin enzymatic counterscreen, fluorogenic substrate; AID 1964102, 2024; Potency, µM (doses to about 50.6 µM), hits mostly inhibitors
NS23 peptide cs = Selectivity profile for inhibitors of NSP2Pro chikungunya virus (CHIKV): Endogenous NS2/3 peptide Counterscreen; shares compounds with nsP2pro primary; Purified CHIKV nsP2 protease, endogenous NS2/3 peptide cleavage; Potency, µM (highest dose often 51 µM), hits mostly inhibitors; 34% of 410 active; AID 1964103, 2024; note: nearly all actives have a fitted effect of over 55% in size
Papain cs = Selectivity profile for inhibitors of NSP2Pro chikungunya virus (CHIKV): Papain Counterscreen. 5% of 410 active. Potency, µM (top dose mostly 51 µM), usual class: inhibitors. purified papain protease activity, enzymatic inhibition. shares compounds with nsP2pro primary. AID 1964104, 2024
nsP2pro conf qHTS = Confirmatory qHTS for inhibitors of NSP2Pro chikungunya virus (CHIKV). shares compounds with nsP2pro primary. CHIKV nsP2 protease enzymatic activity, qHTS. Potency, µM (series often up to 25.5 µM), hits mostly inhibitors. 43% of 410 active. AID 1964105, 2024; note: nearly all actives have a fitted effect of over 75% in size
HCV NS3 4A cs = Selectivity profile for inhibitors of NSP2Pro chikungunya virus (CHIKV): NS34A-HCV Counterscreen; shares compounds with nsP2pro primary; HCV NS3/4A protease biochemical counterscreen; Potency, µM (doses to about 50.9 µM), hits mostly inhibitors; 20% of 410 active; AID 1964106, 2024; note: nearly all actives have a fitted effect of over 55% in size
Numbers stand for hits; i = inactive; ? = inconclusive; [ ] = dose if it differs, or a comment. Calls come from the whole dose curve.

SMILES	nsP2pro primary	others
CCN(c1ccccc1)S(=O)(=O)c1ccc(NC(=O)c2nc(S(C)(=O)=O)ncc2Cl)cc1	?	nsP2 cell sec=2.6µM;NSP2 full ctr=4.1µM;Furin counterscr=i;NS23 peptide cs=5.8µM;Papain cs=i;nsP2pro conf qHTS=4.5µM;HCV NS3 4A cs=i
COc1ccc(-c2noc(CCC(=O)NCc3ccc(OC)cc3OC)n2)cc1	i
COc1ccc(/C=C/C(=O)O[C@H]2[C@@H]3C=CO[C@@H](O[C@@H]4O[C@H](CO)[C@@H](O)[C@H](O)[C@H]4O)[C@@H]3[C@@]3(CO)O[C@@H]23)cc1O	i
CC(=O)N1c2nc(-c3ccco3)nn2C2(CCCCC2)[C@@H]2CCCC[C@@H]21	i
CCOc1ccc(NC(=O)N2CCC(n3c(C)nc4cccnc43)CC2)cc1	i
CNc1ccc(C)cc1C(=O)N1CCN(C)C2(CCN(C)CC2)C1	i
Cc1nn(Cc2ccccc2)c(C)c1[C@@H]1C=C[C@@H](NC(=O)c2cccs2)C1	i
COc1ccc2c(C(=O)c3ccc(Cl)cc3)c(C)n(CC(=O)O)c2c1	i
Cc1cc(CCCOc2c(C)cc(-c3noc(C(F)(F)F)n3)cc2C)on1	?	nsP2 cell sec=i;NSP2 full ctr=i;Furin counterscr=i;NS23 peptide cs=i;Papain cs=i;nsP2pro conf qHTS=i;HCV NS3 4A cs=i
CCc1nc(-c2c3n(c(=O)n(CC(=O)NCc4cccc(OC)c4)c2=O)CCCC3)no1	i
Cc1c(C(=O)OCC2CCCCC2)[nH]c2c1C(=O)CC(c1ccc(F)cc1)C2 (centres undefined)	i
Oc1ccc(NCc2ccccc2OCc2ccc(Cl)cc2)cc1	2.39µM	nsP2 cell sec=11.6µM;NSP2 full ctr=13µM;Furin counterscr=i;NS23 peptide cs=?;Papain cs=i;nsP2pro conf qHTS=?;HCV NS3 4A cs=13µM
O=S(=O)(Nc1cccn2nc(C3CC3)nc12)c1cccnc1	?	nsP2 cell sec=i
O=C(Nc1ccccc1)N[C@H]1CO[C@H]2[C@@H]1OC[C@@H]2Nc1nccc(-c2cccs2)n1	i
CCOC(=O)c1ccc2nc(C)cc(Nc3cccc(C(=O)O)c3)c2c1	i
Cc1ccccc1-c1nnc(SCC(=O)N(C)c2ccccc2)o1	i
COC(=O)[C@@]1(c2ccc(C)cc2)C[C@H]1CN1CCC(O)(c2ccccc2)CC1	i
Cc1cccc(-c2noc([C@@H]3Cc4nc[nH]c4CN3C(=O)NC3CCCCC3)n2)c1	0.63µM	nsP2 cell sec=i;NSP2 full ctr=5.3µM;Furin counterscr=i;NS23 peptide cs=7.5µM;Papain cs=i;nsP2pro conf qHTS=2.1µM;HCV NS3 4A cs=i
Nc1cc(C(Cl)=C(Cl)Cl)c(S(N)(=O)=O)cc1S(N)(=O)=O	i
CCN(CC)CCNC(=O)c1ccc2c(c1)NC(=O)C(CS(=O)(=O)Cc1ccc(F)cc1Cl)N2 (centres undefined)	i
Cc1nn(CCC#N)c(C)c1[C@@H]1C=C[C@@H](NC(=O)c2cccs2)C1	?	nsP2 cell sec=i
C/C(=N\NC(=O)C(NC(=O)c1ccccc1)c1n[nH]c(=O)c2ccccc12)c1cccc(Br)c1 (centres undefined)	9.9µM	nsP2 cell sec=i;NSP2 full ctr=i;Furin counterscr=i;NS23 peptide cs=i;Papain cs=i;nsP2pro conf qHTS=i;HCV NS3 4A cs=i
CC(C)CN1CC2=C(C1=O)C(c1ccccc1Cl)N=C(Nc1nc3ccccc3o1)N2 (centres undefined)	i
CCCCC(=O)Nc1ccc2nc(SCC(=O)N3CCOCC3)sc2c1	i
O=[N+]([O-])c1cc(-c2nc(-c3ccccc3)no2)ccc1NC1CCCCC1	i
CCC(=O)O[C@]1(C(=O)COC(C)=O)CC[C@H]2[C@@H]3CCC4=CC(=O)CC[C@]4(C)[C@H]3[C@@H](O)C[C@@]21C	i
O=C(COc1ccccc1CNc1ccc(F)cc1)Nc1ccc(F)cc1	i
CC(=O)OCC1OC(O[C@H]2CC[C@]34C[C@]35CC(O)[C@]3(C)[C@@H]([C@H](C)CC/C=C(\C)C(=O)O)C(O)C[C@@]3(C)C5CC[C@H]4C2(C)C)C(O)C(O)C1OC1OCC(O)C(O)C1O (some centres undefined)	i[5.1 µM]
